Measured values published in PubChem BioAssay (NCI).
About 79,000 compounds went through this panel and 15% of them were active in at least one assay; those are over-represented in the sample as a whole. Unmarked numbers belong to inactive results. Rule as the data show it: active = growth inhibition above about 70%; inactive = the rest.

Experiment: NCI Yeast Anticancer Drug Screen. Data for the cln2 rad14 strain (AID 165);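 also: 0% = growth equal to vehicle treated cultures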
Conditions: S. cerevisiae cln2 rad14 strain, at 50.0 µM, active compounds read high
Outline: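 Strain: cln2 rad14 yeast, altered in cell cycle control and DNA damage repair. Read-out: growth inhibition vs vehicle.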

Compound | growth inhibition
S=c1nc2[nH]c3ccccc3c2n[nH]1 | -7.3%
CSc1nsc(N)n1 | -26.9%
C=CC(C)(C)n1cc(C2=C(O)C(=O)C(c3cn(C(C)(C)C=C)c4ccccc34)=C(O)C2=O)c2ccccc21 | 4.7%
CC(C)N1CC(=O)N2CSCC2C1=O (centres undefined) | -6.85%
O=C(O)c1cc(I)ccc1O | -33.8%
Cn1c(=O)c2[nH]c(CCCCC(=O)O)nc2n(C)c1=O | -20.9%
CC(C)(N)CO[C@H]1C[C@H]2CC[C@@]1(C)C2(C)C | -26.4%
Cn1c2ccccc2c2nnc(NCCCCO)nc21 | 24.8%
CCOC(C=O)OCC | -9%
CCC(C)C1CCC(O)CC1 (centres undefined) | 21.5%
C[C@H](CCC[C@H](C)OS(=O)(=O)c1ccccc1)OS(=O)(=O)c1ccccc1 | 4.55%
Cc1cccc(C)c1NC(=S)/N=C\c1c(O)[nH]c(=O)[nH]c1=O | -24.3%
C=CC(=O)OC1CCC(C(C)(C)CC)CC1 (centres undefined) | -22.7%
CC(=O)c1cccc(N(C)S(=O)(=O)c2ccc(C)cc2)c1 | -31.2%
O=C1CSc2ccccc2N1 | -12.7%
OCC1OC(n2ccc3c2ncn2ncnc32)C(O)C1O (centres undefined) | -15.3%
O=[N+]([O-])c1ccc2[nH]c(=S)n(/C=C(/c3ccc(Cl)cc3Cl)S(=O)(=O)Cc3ccc(Cl)cc3Cl)c2c1 | 23.9%
C=C(C)[C@@H]1CC[C@]2(CO)CC[C@]3(C)[C@H](CC[C@@H]4[C@@]5(C)CC[C@H](O)C(C)(C)[C@@H]5CC[C@]43C)[C@@H]12 | 11.8%
CCCCCC(=O)OCCC1CCCCC1 | -6.7%

Compound | growth inhibition
CCOC(=O)/C(C#N)=C\c1c[nH]c2ccccc12 | -1.2%
O=C1NCC2CCCC1C2 (centres undefined) | -40.9%
CSCCC(NC(=O)C(Cl)Cl)C(=O)O (centres undefined) | -49%
COc1cc(OC)c2cc(C(=O)c3ccc(C#N)cc3)c(=O)oc2c1 | 31%
C#CCSc1nnnn1-c1ccccc1 | 19.4%
O=Cc1ccc(F)cc1 | -13.1%
NC(CSSCC(N)C(=O)O)C(=O)O (centres undefined) | 4%
C=CCC(OC(C)=O)c1ccc(OC)c(OC)c1 (centres undefined) | -13.9%
CSc1nc2[nH]ncc2c(=O)[nH]1 | -40.6%
Cc1cc2nc(C)c(C)nc2cc1C | 7.75%
C=CCC(OC(C)=O)c1ccc(C(C)C)cc1 (centres undefined) | -55.1%
CCOC(=O)C1(N)CCCCC1 | -9.85%
Cc1ccc(S(N)(=O)=O)cc1Cl | 5.8%
CC(=O)c1cccc(NS(=O)(=O)c2ccc(C)cc2)c1 | -36.7%
NC(CCl)=NCC12CC3CC(CC(C3)C1)C2 | 14.8%
CCOC(=O)CNC | -4.5%
CC(=O)NCNC(C)=O | -75.1%
CC(CCC#N)(CCC#N)C(=O)c1ccccc1 | -38.3%
O=S(=O)(O)c1cccc2cccnc12 | -14.6%

Experiment: NCI Yeast Anticancer Drug Screen. Data for the bub3 strain (AID 167)
Conditions: S. cerevisiae bub3 mutant strain, at 50.0 µM, active compounds read high
Outline: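 Screening used yeast with an engineered genetic alteration affecting cell cycle control. Compound-exposed cultures were compared with vehicle cultures, and reduced growth was taken as inhibition.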

Compound | growth inhibition
CSc1nsc(N)n1 | 16.8%
C=CC(C)(C)n1cc(C2=C(O)C(=O)C(c3cn(C(C)(C)C=C)c4ccccc34)=C(O)C2=O)c2ccccc21 | -18.8%
CC(C)N1CC(=O)N2CSCC2C1=O (centres undefined) | 13.1%
O=C(O)c1cc(I)ccc1O | -12.7%
Cn1c(=O)c2[nH]c(CCCCC(=O)O)nc2n(C)c1=O | -39.4%
CC(C)(N)CO[C@H]1C[C@H]2CC[C@@]1(C)C2(C)C | 10.2%
Cn1c2ccccc2c2nnc(NCCCCO)nc21 | 19.6%
CCOC(C=O)OCC | -4.3%
CCC(C)C1CCC(O)CC1 (centres undefined) | 24.2%
C[C@H](CCC[C@H](C)OS(=O)(=O)c1ccccc1)OS(=O)(=O)c1ccccc1 | -8.15%
Cc1cccc(C)c1NC(=S)/N=C\c1c(O)[nH]c(=O)[nH]c1=O | -46.1%
C=CC(=O)OC1CCC(C(C)(C)CC)CC1 (centres undefined) | -8.15%
CC(=O)c1cccc(N(C)S(=O)(=O)c2ccc(C)cc2)c1 | 45.1%
O=C1CSc2ccccc2N1 | 1.3%
OCC1OC(n2ccc3c2ncn2ncnc32)C(O)C1O (centres undefined) | -37.6%
O=[N+]([O-])c1ccc2[nH]c(=S)n(/C=C(/c3ccc(Cl)cc3Cl)S(=O)(=O)Cc3ccc(Cl)cc3Cl)c2c1 | -3%
C=C(C)[C@@H]1CC[C@]2(CO)CC[C@]3(C)[C@H](CC[C@@H]4[C@@]5(C)CC[C@H](O)C(C)(C)[C@@H]5CC[C@]43C)[C@@H]12 | -11.7%
CCCCCC(=O)OCCC1CCCCC1 | 11.6%

Compound | growth inhibition
CCOC(=O)/C(C#N)=C\c1c[nH]c2ccccc12 | 57.7%
O=C1NCC2CCCC1C2 (centres undefined) | -13.4%
CSCCC(NC(=O)C(Cl)Cl)C(=O)O (centres undefined) | 17%
COc1cc(OC)c2cc(C(=O)c3ccc(C#N)cc3)c(=O)oc2c1 | 35.1%
C#CCSc1nnnn1-c1ccccc1 | 15.8%
NC(CSSCC(N)C(=O)O)C(=O)O (centres undefined) | -20.9%
C=CCC(OC(C)=O)c1ccc(OC)c(OC)c1 (centres undefined) | 8.7%
CSc1nc2[nH]ncc2c(=O)[nH]1 | -3.05%
Cc1cc2nc(C)c(C)nc2cc1C | -25.7%
C=CCC(OC(C)=O)c1ccc(C(C)C)cc1 (centres undefined) | -0.5%
CCOC(=O)C1(N)CCCCC1 | 13%
Cc1ccc(S(N)(=O)=O)cc1Cl | -1.5%
CC(=O)c1cccc(NS(=O)(=O)c2ccc(C)cc2)c1 | -7.9%
NC(CCl)=NCC12CC3CC(CC(C3)C1)C2 | 54%
CCOC(=O)CNC | 10.3%
CC(=O)NCNC(C)=O | 7.8%
CC(CCC#N)(CCC#N)C(=O)c1ccccc1 | -4.75%
O=S(=O)(O)c1cccc2cccnc12 | 10.4%
